Experimental findings from PubChem BioAssay AID745 (Emory University Molecular Libraries Screening Center, 2007) are described below.

Molecules are shown by their SMILES. Out of some 33,000 compounds screened, about 40 (0.1%) were called active. Rule as the data show it: active = z-score below about -3; inactive = the rest. This excerpt belongs to a sample that is enriched for actives.

The nature of the test: inhibitors of measles virus growth in cells, primary screen, measles RdRp inhibitor project, cell-based, single point, HTS (AID 745). The following applies: infected Vero cells, GFP fluorescence, 64 h; stronger effect = lower value.
With `O=C(Nc1ccc(Oc2ccccc2)cc1)c1cn(-c2ccc(Cl)cc2)c(=O)c2ccccc12`, the z-score is -0.93 (inactive).

On to `COC(=O)c1sc(=S)n(-c2ccc(OC)c(Cl)c2)c1N`, for which the z-score is 0.31 (inactive).

Take `CCOC(=O)c1c(C)oc2ccc(N(C(=O)c3ccccc3Cl)S(=O)(=O)c3cccc([N+](=O)[O-])c3)cc12`: the z-score was -0.28 (inactive).

In the case of `COc1ccccc1-c1nc2nc(C)cc(=O)n2[nH]1`, the z-score is -0.19 (inactive).

Take `O=C(Nc1ccccc1-c1nc2ccccc2s1)c1ccc(S(=O)(=O)N2CCCCCC2)cc1`: the z-score is 0.69 (inactive).

On to `O=C1C2C3C=CC(C3)C2C(=O)N1c1ccc(Nc2ccc3c(c2)CCC3)c([N+](=O)[O-])c1` (stereo not given), for which the z-score was -1.35 (inactive).

As for `Cc1ccc(S(=O)(=O)n2nc(OC(=O)c3ccc(F)cc3)cc2N)cc1`, the z-score was -1.65 (inactive).

For the compound `COc1ccc(C2C(C(=O)Nc3ccccc3F)=C(C)NC3=C2C(=O)CCC3)cc1OC` (stereo not given), the z-score was 0.03 (inactive).

Turning to `Cc1ccc2nc(-c3ccccc3)c(Nc3ccccc3C)n2c1`, the z-score is -1.03 (inactive).

`COCCOC(=O)C1=C(C)NC(=O)NC1c1ccc(Br)s1` (stereo not given): the z-score was -0.55 (inactive).

Turning to `CC(C)CC(=O)N1CCN(Cc2ccccc2Br)CC1`, the z-score is 0.09 (inactive).

As for `O=C1C(=O)N(c2nccs2)C(c2ccccc2Cl)/C1=C(\O)c1ccc(F)cc1` (stereo not given), the z-score was 1.65 (inactive).

For the compound `CCOC(=O)c1sc(NC(=O)COc2ccc(C(C)C)c(C)c2)nc1C`, the z-score was -0.5 (inactive).

As to `O=C(NCc1ccccc1)c1ccc(CSCc2ccccc2Cl)o1`, the z-score was -0.18 (inactive).

As for `NS(=O)(=O)c1ccc(CCNC(=O)c2ccc3c(=O)n(Cc4ccco4)c(=S)[nH]c3c2)cc1`, the z-score was 0.48 (inactive).

On to `O=C1C2C3c4ccccc4C(Br)(c4ccccc43)C2C(=O)N1c1ccc([N+](=O)[O-])cc1` (stereo not given), for which the z-score was -0.34 (inactive).

Consider `COc1cc(CNc2ccc3[nH]c(=O)[nH]c3c2)ccc1OCc1cccs1`, for which the z-score is -1.62 (inactive).

Consider `Cc1cccc(NC(=O)c2c(NC(=O)c3ccncc3)sc3c2CCC(C(C)(C)C)C3)c1` (stereo not given), for which the z-score was -0.43 (inactive).

For the compound `COc1ccc(-c2c(C(F)(F)F)oc3cc(O)ccc3c2=O)cc1`, the z-score was 0.21 (inactive).

In the case of `Cc1cccc(C)c1NC(=O)CSc1ccc([N+](=O)[O-])cn1`, the z-score was 0.01 (inactive).

Consider `C=CCn1c(SCCCC)nc2sc3c(c2c1=O)CCC3`, for which the z-score is 1.46 (inactive).

On to `O=C(CSc1nc2c(cnn2-c2ccc(F)cc2)c(=O)[nH]1)N1CCCCCC1`, for which the z-score was -0.88 (inactive).

For the compound `Cc1ccc(-n2nc3c(c2NC(=O)c2ccccc2F)CS(=O)(=O)C3)c(C)c1`, the z-score was -0.44 (inactive).

As for `O=C(Nc1ccc(Cl)cn1)c1ccc(-c2ccc(Cl)cc2)o1`, the z-score was -0.31 (inactive).

Regarding `CCOP(=O)(Cc1cc(C(C)(C)C)c(O)c(C(C)(C)C)c1)OCC`, the z-score is -1.02 (inactive).

`Cn1ncc([N+](=O)[O-])c1C#N`: the z-score was -0.09 (inactive).

With `O=[N+]([O-])c1ccc(N2CCCCCC2)c(S(=O)(=O)N2CCOCC2)c1`, the z-score is -0.01 (inactive).

As to `O=C(CN1C(=O)c2cccc3cccc1c23)N1CCCCCC1`, the z-score was 0.09 (inactive).

With `CCOC(=O)C1CCN(c2nc(-c3cccc(C)c3)nc3ccccc23)CC1`, the z-score was -0.19 (inactive).

`COC(=O)c1ccc(Sc2ccc(C)cc2)c([N+](=O)[O-])c1`: the z-score is 0.34 (inactive).

`CN(Cc1ccccc1)C(=O)Cn1ncc2c(=O)oc3ccccc3c21`: the z-score was 1.21 (inactive).

With `COc1ccc(NC(=O)CN(c2cc(C(F)(F)F)ccc2Cl)S(=O)(=O)c2ccccc2)cc1`, the z-score was -0.33 (inactive).

Turning to `COc1cc(NC(=O)c2cc(-c3ccc(Cl)cc3)on2)c(OC)cc1Cl`, the z-score was -0.12 (inactive).

Take `Cc1ccc(S(=O)(=O)N2CCCCCC2)cc1C(=O)Nc1ccc(Br)cc1`: the z-score is -0.48 (inactive).

For the compound `CCOc1ccc(-c2cc(C(=O)N3CCN(Cc4ccc5c(c4)OCO5)CC3)c3ccccc3n2)cc1`, the z-score was 0.33 (inactive).

As for `CC1CC(C)(C)NC(=S)N1CCC(=O)Nc1ccc(OC(F)(F)F)cc1` (stereo not given), the z-score is -0.78 (inactive).

Turning to `COc1ccccc1-n1c(C)nc2cc(C(=O)NCc3cccnc3)ccc21`, the z-score is 1.95 (inactive).

For the compound `CC(=O)N1CCc2cc(S(=O)(=O)CCC(=O)Nc3ccc(C(F)(F)F)cc3)ccc21`, the z-score was -0.69 (inactive).

Consider `COc1ccc(-c2nc3ccccc3n2Cc2ccccc2)cc1OC`, for which the z-score is 0.26 (inactive).

On to `CCCCc1ccc(C(=O)Nc2ccc3nc(N4CCN(C)CC4)cc(C)c3c2)cc1`, for which the z-score is -0.21 (inactive).

`O=C(CN1CCN(Cc2cccc(Cl)c2)C1=O)NC1CCCCCCC1`: the z-score is 0.45 (inactive).

For `COc1ccc2nc(SCc3ccc(Cl)cc3)[nH]c2c1`, the z-score was 0.1 (inactive).

For `O=C1C2C3c4ccccc4C(C(=O)O)(c4ccccc43)C2C(=O)N1c1ccccc1Cl` (stereo not given), the z-score is -0.65 (inactive).

As to `Cn1c(=O)c(Cl)c(O)c2ccccc21`, the z-score was 0.2 (inactive).

Regarding `CCC(C)NC(=O)C1(C)CCC(=O)N1CCN1CCCCCC1` (stereo not given), the z-score is -0.27 (inactive).

On to `CCOc1ccc(N=C2NC(=O)C(CC(=O)Nc3ccc(Br)cc3)S2)cc1` (stereo not given), for which the z-score was -0.81 (inactive).

For the compound `CC(C)c1ccc(NC(=O)c2ccc(NC3CCCC(C)C3C)c([N+](=O)[O-])c2)cc1` (stereo not given), the z-score was -0.26 (inactive).

`O=C(Nc1c2c(nn1-c1ccc(F)cc1)CS(=O)(=O)C2)c1ccccc1Cl`: the z-score is -1.44 (inactive).

`CC(C)(C)c1nnc(Nc2ccc3c(c2)OCO3)[nH]c1=O`: the z-score was -0.67 (inactive).

Turning to `Fc1ccccc1CSc1nc(NCC2CCCO2)c2ccccc2n1` (stereo not given), the z-score is -1.9 (inactive).

As for `Cc1ccccc1CSC1=NCCN1C(=O)C12CC3CC(CC(C3)C1)C2`, the z-score was -0.58 (inactive).

As for `Nc1nc2ccccc2n1CCOc1ccc([N+](=O)[O-])cc1`, the z-score was -0.25 (inactive).

`Cc1cccc(N2CCN(C(=O)c3ccc4nc5ccc(Cl)cc5c(=O)n4c3)CC2C)c1` (stereo not given): the z-score was 0.3 (inactive).

Turning to `CCC(NS(=O)(=O)c1ccc(Oc2ccc([N+](=O)[O-])cc2)cc1)C12CC3CC(CC(C3)C1)C2` (stereo not given), the z-score was -1.36 (inactive).

Consider `Cc1ccc2nsnc2c1S(=O)(=O)Nc1ccc(Br)cc1`, for which the z-score is -1.76 (inactive).

Consider `O=C(NCc1ccccc1)c1ccc2c(=O)n(-c3ccccc3)c(=S)[nH]c2c1`, for which the z-score was 0.39 (inactive).

Regarding `CC(C)(C)c1ccc(C(=O)Nc2ccc(N3CCOCC3)c(Cl)c2)cc1`, the z-score was -1.1 (inactive).

In the case of `Cc1cc(C)cc(NC(=O)CCCn2c(=S)[nH]c3ccccc3c2=O)c1`, the z-score was -1.99 (inactive).

For `O=C(O)COc1ccc(-c2cc(C(=O)O)c3cc(Br)ccc3n2)cc1`, the z-score is 0.41 (inactive).

In the case of `CN1CCN(C(=O)c2cnn3c(C(F)(F)F)cc(-c4ccc(Br)cc4)nc23)CC1`, the z-score was -0.34 (inactive).

In the case of `CCOc1sc2nc(C)n(CC(=O)Nc3ccc(N(C)C)cc3)c(=O)c2c1C`, the z-score was -1.08 (inactive).

In the case of `O=C(N1CCCc2ccccc21)C12CC3CC(CC(C3)C1)C2`, the z-score is -0.74 (inactive).

As for `O=C(c1oc(=O)c2ccccc2c1-c1ccccc1)N1CCc2ccccc21`, the z-score was 0.81 (inactive).

On to `COc1ccc(OC)c(C2Nc3cccc4cccc(c34)N2)c1`, for which the z-score is -0.45 (inactive).

Take `Nc1c(C(=O)Nc2ccc(Br)cc2)sc2nc3c(c(-c4ccco4)c12)CCCCC3`: the z-score is -0.89 (inactive).

Take `CCOC(=O)Cc1nnc(NC(=O)c2ccc([N+](=O)[O-])cc2)s1`: the z-score was -0.27 (inactive).

Turning to `CC1Cc2nc(SCC(=O)Nc3cccc(Cl)c3)n(C)c(=O)c2S1` (stereo not given), the z-score was 0 (inactive).

For the compound `O=[N+]([O-])c1ccc(C=Nc2ccc(-c3nc4ccccc4o3)cc2)s1`, the z-score is -1.32 (inactive).

As for `O=C1NC(c2ccccc2)Oc2ccccc21` (stereo not given), the z-score was -0.5 (inactive).

As for `O=C1CCCc2oc3c(cc(NS(=O)(=O)c4ccc(Cl)cc4)c4ccccc43)c21`, the z-score is -0.4 (inactive).

With `COc1cccc(OC)c1C(=O)Oc1cccc2ccc(C)nc12`, the z-score is -0.39 (inactive).

Turning to `O=C(CCCn1c(=O)[nH]c2cc(Cl)ccc2c1=O)NCCc1c[nH]c2ccccc12`, the z-score was -0.02 (inactive).

Regarding `Cc1cc(N2C(=O)c3ccccc3C2=O)ccc1Br`, the z-score was -1.04 (inactive).

Regarding `CCN1CCN(c2cc(C)c3cc(NC(=O)CCC4CCCC4)ccc3n2)CC1`, the z-score was -0.38 (inactive).

Turning to `O=C1NCCCCC1Nc1ccc(N2C(=O)CCCC2=O)cc1[N+](=O)[O-]` (stereo not given), the z-score is -1.9 (inactive).

`O=c1oc2ccc3ccccc3c2cc1-c1nc(-c2ccccc2)cs1`: the z-score was 0.88 (inactive).

Regarding `CCCn1c2ccccc2c2n[nH]c(=S)nc21`, the z-score was -0.86 (inactive).

Regarding `COCCNC(=O)c1ccc(N2CC3CC(C2)c2cccc(=O)n2C3)c(NC(=O)c2cc3ccccc3oc2=O)c1` (stereo not given), the z-score was 0.89 (inactive).

Take `CN(C)c1ccc(C(O)(c2ccccc2)c2ccccc2)cc1`: the z-score was -0.51 (inactive).

For the compound `COc1cc(C2NC(=O)N(C)C(C)=C2C(=O)OCCc2ccccc2)cc(Br)c1O` (stereo not given), the z-score was -0.63 (inactive).

With `CCC(C(=O)NCCC(C)C)N1C(=O)CSc2ccc(C(C)(C)C)cc21` (stereo not given), the z-score was 0.55 (inactive).

On to `CCn1cc(C(=O)Nc2cc(Cl)ccc2OC)c(=O)c2ccc(C)nc21`, for which the z-score is 0.75 (inactive).

With `CCC(=O)N1CCc2cc(Br)cc(S(=O)(=O)N3CCCC(C(=O)N4CCN(c5cccc(C(F)(F)F)c5)CC4)C3)c21` (stereo not given), the z-score is -0.33 (inactive).

For `COc1ccc(-c2cc(C(=O)Nc3sc4c(c3C(N)=O)CCCC4)no2)cc1`, the z-score was 0.31 (inactive).

Turning to `Cc1ccc(CNC(=O)CCNC(=O)Cn2ccc3ccccc3c2=O)cc1`, the z-score is -0.31 (inactive).

Consider `CCCC12CN3CC(C)(CN(C1)C3c1ccccc1Cl)C2=O` (stereo not given), for which the z-score is -0.48 (inactive).

With `COc1ccc(NC(=O)Cn2c(=O)n(CCc3ccccc3)c(=O)c3c(C)c(C)sc32)cc1`, the z-score is 2.83 (inactive).

On to `Cc1ccc2nc(N3CCC(C(=O)NC4CCCCC4)CC3)[nH]c2c1`, for which the z-score was 3.44 (inactive).

As for `O=C1CCCN1CCCn1c(=S)[nH]c2ccccc2c1=O`, the z-score was -0.96 (inactive).

For the compound `CCNS(=O)(=O)c1cc(-c2nnc(Nc3cccc(C(F)(F)F)c3)c3ccccc23)ccc1C`, the z-score was -0.06 (inactive).
